The source of these data is ChEMBL document CHEMBL1157539, “Thousands of chemical starting points for antimalarial lead identification” (Nature, 2010).

This test concerns HepG2. In words: GSK_TCMDC: Percent inhibition of human HepG2 cell line. Test compounds present at 10uM. It counts as functional.
As to `O=C(NCc1ccc(C(F)(F)F)cc1)c1cccc(-c2nnc(-c3cccc(-c4cncnc4)c3)o2)c1`, the Inhibition (commonly the share of the control response that was lost under treatment) is recorded as 13%.

`O=C(Nc1cccc(Cl)c1Cl)Nc1ccnc2ccccc12` gave an Inhibition of 31%. In the case of `Cc1cc(N(C)CCN(C)C)nc(Nc2ccc(Br)cc2)n1` it was 7%; in that of `CCOc1cc(C(=O)NCc2cc(Cl)cc(Cl)c2)ccc1-c1nc2cc(Cl)ccc2[nH]1`, 1%; in that of `Cc1cnc(NCC2CCCCC2)nc1N[C@@H](CC(C)C)C(=O)Nc1ccccc1.O=C(O)C(F)(F)F`, 12%. The value for `COC(=O)c1ccc(NC(=O)Nc2cccc(CCNCc3ccccc3)c2)cc1.O=C(O)C(F)(F)F` was 2%.

The compound `Br.COc1ccc(CCCON2C(=N)N=C(N)NC2(C)C)cc1` registered an Inhibition of 61%. In the case of `CC1CN(Cc2ccc(-c3cccc(-c4nc5cc(F)ccc5[nH]4)c3)cc2)CC(C)O1.O=C(O)C(F)(F)F` (stereo unspecified) it was 28%; in that of `Cl.O=C(Nc1ccc(Cl)cc1)Nc1cccc(-c2cc(CNCCc3ccccc3)oc2-c2ccncc2)c1`, 40%. Turning to `COc1ccc(C2CCN(CCN3CCC(NC(=O)c4cccc(-c5ccncc5)c4)CC3)CC2)c(OC)c1`, the Inhibition was 7%. The value for `COc1cccc(Nc2nnc(SCC(=O)NNC(=O)c3ccccn3)s2)c1` was 52%.

Take `FC(F)(F)c1ccc2[nH]c(-c3cccc(-c4cccc(CN5CCN(c6ccncc6)CC5)c4)c3)nc2c1.O=C(O)C(F)(F)F`: the Inhibition is 93%. In the case of `CCCOc1ccccc1C(=O)Nc1nonc1-c1ccc(OCC)c(OCC)c1` it was 46%; in that of `COc1ccc(-c2cccc(NC(=O)c3cccc(Cl)c3)c2)cc1CN(C)CCN(C)C.O=C(O)C(F)(F)F`, 32%; in that of `Cc1cc2nc(-c3ccc(C(=O)NC4CCN(Cc5ccccc5)CC4)cc3)[nH]c2cc1C`, 0%.

In the case of `Cn1nc(-c2ccc(NC(=O)Nc3cc(C(F)(F)F)ccc3F)c(F)c2)c2cnc(NCCCN3CCOCC3)nc21.O=C(O)C(F)(F)F`, the Inhibition came out at 31%. As to `COc1ccc2[nH]ccc(=NN=Cc3ccccc3Cl)c2c1`, the Inhibition was determined as 29%. In the case of `CN(C)CCNc1nccc(N2CCc3ncnc(Nc4ccc(OCc5cccc(F)c5)c(Cl)c4)c3C2)n1` it was 65%; in that of `Br.CCCCCCCCn1ccc(=N)cc1`, 49%; in that of `Cc1cc(Cl)c(S(=O)(=O)NC(C)(C)C)cc1OCC(=O)NC1CCCCC1`, 10%. As to `COC[C@H]1CCCN1Cc1ccc(-c2ccc(-c3nc4ccccc4[nH]3)s2)cc1`, the Inhibition is 18%. In the case of `CCOc1c(Cl)cc(Cl)cc1CNCCCNc1nc2ccccc2[nH]1.Cl` it was 18%. In the case of `CC(C)CNC(=O)c1cncc(-c2ccc(CN(C)C3CCN(C)CC3)cc2)c1.O=C(O)C(F)(F)F` it was 15%. Take `Cc1cc(N(C)C)nc(Nc2ccc(NC(=O)c3cccc(F)c3)cc2)n1`: the Inhibition is on record as 0%.

In turn, `CC1(C)N=C(NC(=O)c2cc([N+](=O)[O-])cc([N+](=O)[O-])c2)N=C(N)N1OCc1cccc2ccccc12` yielded an Inhibition of 66%. The value for `Cc1cccc2nc(-c3cccc(-c4cccc(CN5CCC(CO)CC5)c4)c3)[nH]c12.O=C(O)C(F)(F)F` was 4%.
